# Source: PubChem BioAssay (EPA / NIEHS)
# Inconclusive results are not listed. Calls of active or inactive are those of the source. The calls were made as follows, unless noted: active = hit-call score of the fitted dose curve at least 0.9, where 1 is the maximum; inconclusive = response in the unintended direction; inactive = score below 0.9.
# Key:
# [1] = biological target: Cellular tumor antigen p53 (Homo sapiens) (UniProt P04637); test: TOX21_p53_BLA_p2_ratio: Tox21 HCT-116 p53 Agonism Beta-lactamase Assay, Ratio, Phase 2 (AID 2283592)
# Cellular tumor antigen p53 (Homo sapiens), sequence (P04637 whole entry, looked up): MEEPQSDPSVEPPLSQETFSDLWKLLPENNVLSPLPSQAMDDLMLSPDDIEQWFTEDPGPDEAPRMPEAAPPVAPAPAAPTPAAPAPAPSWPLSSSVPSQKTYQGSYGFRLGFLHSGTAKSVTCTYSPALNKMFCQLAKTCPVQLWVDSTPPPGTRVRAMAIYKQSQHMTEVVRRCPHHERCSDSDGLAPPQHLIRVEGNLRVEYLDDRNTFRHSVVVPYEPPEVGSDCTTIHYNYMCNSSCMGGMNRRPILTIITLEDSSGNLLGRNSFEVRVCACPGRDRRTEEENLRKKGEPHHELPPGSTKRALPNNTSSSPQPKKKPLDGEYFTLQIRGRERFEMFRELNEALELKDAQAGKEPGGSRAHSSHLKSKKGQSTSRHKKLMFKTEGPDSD
# Summary of the method: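 HCT116 cells carrying a p53-responsive beta-lactamase reporter were plated, incubated 5 h at 37C, then dosed with compounds in DMSO (217-fold dilution) for 16 h. CCF4-AM substrate was added for 2 h at room temperature; the 460/530 nm emission ratio gave gain-of-signal activity relative to DMSO.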
# [2] = TOX21_p53_BLA_p3_viability: Viability Assessment in the Tox21 HCT-116 p53 Agonism Beta-lactamase Assay, Phase 3 (AID 2283593);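 also: cells exposed to compound for 16 h before reading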
# Summary of the method: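 HCT-116 cells (4000/well) rested 5 h at 37C, then got DMSO compounds by pin tool (217-fold dilution) for 16 h at 37C, 5% CO2. After the bla read, CellTiter-Glo was added and luminescence read at 30 min, room temperature.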
# [3] = TOX21_p53_BLA_p4_viability: Viability Assessment in the Tox21 HCT-116 p53 Agonism Beta-lactamase Assay, Phase 4 (AID 2283597);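 also: hits lower the luminescence signal meaning cytotoxicity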
# Summary of the method: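 HCT116 p53-bla cells (4000/well) rested 5 h at 37C, then received compounds in DMSO (217-fold dilution) for 16 h at 37C, 5% CO2. CellTiter-Glo was added after the CCF4-AM read, and luminescence was read after 30 min at room temperature.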
# [4] = biological target: Cellular tumor antigen p53 (Homo sapiens) (UniProt P04637); test: TOX21_p53_BLA_p5_ratio: Tox21 HCT-116 p53 Agonism Beta-lactamase Assay, Ratio, Phase 5 (AID 2283599)
# Summary of the method: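 HCT-116 cells carrying a p53-inducible beta-lactamase reporter were seeded at 4000 cells/well and dosed after 5 h with compound in DMSO (217-fold dilution). After 16 h at 37C, CCF4-AM substrate was added for 2 h, and the 460/530 nm emission ratio was scored as gain-of-signal versus DMSO.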
# [5] = biological target: Cellular tumor antigen p53 (Homo sapiens) (UniProt P04637); test: TOX21_p53_BLA_p4_ratio: Tox21 HCT-116 p53 Agonism Beta-lactamase Assay, Ratio, Phase 4 (AID 2283601)
# Summary of the method: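 HCT116 cells carrying an inducible beta-lactamase reporter were plated at 4000 cells/well, rested 5 h, then exposed to compounds in DMSO (217-fold dilution) for 16 h at 37C. CCF4-AM substrate was loaded 2 h at room temperature; 460/530 nm emission ratio scored gain-of-signal versus DMSO.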
# [6] = TOX21_p53_BLA_p5_viability: Viability Assessment in the Tox21 HCT-116 p53 Agonism Beta-lactamase Assay, Phase 5 (AID 2283600)
# Summary of the method: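 Cells were plated at 4000/well, rested 5 h at 37C, then given compounds in DMSO (217-fold dilution) for 16 h at 37C, 5% CO2. Following the CCF4-AM beta-lactamase read, CellTiter-Glo was added and luminescence was read after 30 min at room temperature.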
# [7] = biological target: Cellular tumor antigen p53 (Homo sapiens) (UniProt P04637); test: TOX21_p53_BLA_p3_ratio: Tox21 HCT-116 p53 Agonism Beta-lactamase Assay, Ratio, Phase 3 (AID 2283596)
# Summary of the method: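 HCT116 p53-bla cells (4000/well) given compound in DMSO (217-fold dilution) after 5 h, incubated 16 h at 37C. CCF4-AM substrate 2 h at room temperature; 460/530 nm emission ratio, gain fitted against DMSO.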
# [8] = CCTE_Harrill_HTTr_Viability_MCF7: CCTE's 6-hour Cell Viability Assessment for the High-Throughput Transcriptomics (HTTr) Platform, in MCF-7 cells cultured in DMEM + 10% fetal bovine serum, Harrill Lab (AID 2284010; active = hit-call score of the fitted dose curve at least 0.9, where 1 is the maximum; inactive = score below 0.9)
# Summary of the method: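 Viability measured through PI dye exclusion by high-content imaging at 6 h post-dosing.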
# [9] = CCTE_Harrill_HTTr_Apoptosis_MCF7: CCTE's 6-hour Apoptosis Assessment for the High-Throughput Transcriptomics (HTTr) Platform, in MCF-7 cells cultured in DMEM + 10% fetal bovine serum, Harrill Lab (AID 2284011; active = hit-call score of the fitted dose curve at least 0.9, where 1 is the maximum; inactive = score below 0.9)
# Summary of the method: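 MCF-7 cells in DMEM + 10% fetal bovine serum were exposed to chemicals for 6 hours over an eight-point dilution series. Caspase-3/7 activation was imaged by high content imaging with CellEvent Caspase 3/7 Green; bidirectional fitting used DMSO as baseline.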
# [10] = CCTE_Harrill_HTTr_CellCount_MCF7: CCTE's Cell Proliferation Assessment for the High-Throughput Transcriptomics (HTTr) Platform, Harrill Lab (AID 2284012);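 also: count of Hoechst-stained nuclei per well by high-content imaging in MCF-7 cells; cells exposed to compound for six hours; intended direction is loss of nuclei count meaning fewer cells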
# Summary of the method: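 Nuclei counting (Hoechst, high content imaging) in MCF-7 after a 6 h treatment at eight concentrations. Activity fitted bidirectionally, DMSO as negative control.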
structure (smiles),measurement,setting,value
Cc1ccc2nc(-c3ccc(N)cc3)sc2c1S(=O)(=O)O,outcome,[1],inactive
same,outcome,[2],inactive
same,outcome,[3],inactive
same,outcome,[4],inactive
same,outcome,[5],inactive
Oc1ccc(Cl)c2c1CCC2,outcome,[1],inactive
same,outcome,[2],inactive
same,outcome,[3],inactive
same,outcome,[4],inactive
same,outcome,[6],inactive
same,outcome,[5],inactive
Fc1ccc([C@@H]2CCNC[C@H]2COc2ccc3c(c2)OCO3)cc1,outcome,[1],inactive
same,outcome,[2],inactive
same,AC50,[3],37.4 µM (active)
same,outcome,[4],inactive
same,outcome,[6],inactive
same,outcome,[5],inactive
ICCc1ccccc1,outcome,[1],inactive
same,outcome,[2],inactive
same,outcome,[3],inactive
same,outcome,[4],inactive
same,outcome,[5],inactive
C[C@H](Cc1ccc(O)c(O)c1)[C@@H](C)Cc1ccc(O)c(O)c1,outcome,[1],inactive
same,outcome,[2],inactive
same,AC50,[3],25.9 µM (active)
same,outcome,[4],inactive
same,outcome,[5],inactive
N[C@@H](Cc1cnc[nH]1)C(=O)O,outcome,[1],inactive
same,outcome,[2],inactive
same,outcome,[3],inactive
same,outcome,[6],inactive
O=C(O)c1ccccc1Nc1cc(Cl)ccc1C(=O)O,outcome,[1],inactive
same,outcome,[2],inactive
same,outcome,[3],inactive
same,outcome,[4],inactive
same,outcome,[6],inactive
same,outcome,[5],inactive
c1ccc(SSc2ccccc2)cc1,outcome,[1],inactive
same,outcome,[2],inactive
same,outcome,[4],inactive
same,outcome,[5],inactive
CC(C)Cc1ccc(CC(=O)O)cc1,outcome,[1],inactive
same,outcome,[2],inactive
same,outcome,[3],inactive
same,outcome,[4],inactive
same,outcome,[5],inactive
Cc1cnc(C(=O)NCCc2ccc(S(=O)(=O)NC(=O)NC3CCCCC3)cc2)cn1,outcome,[1],inactive
same,outcome,[7],inactive
same,outcome,[3],inactive
same,outcome,[4],inactive
same,outcome,[6],inactive
same,outcome,[5],inactive
same,outcome,[8],inactive
same,outcome,[9],inactive
same,outcome,[10],inactive
Oc1cc2c(cc1O)[C@H]1c3ccc(O)c(O)c3OC[C@@]1(O)C2,outcome,[2],inactive
same,outcome,[3],inactive
same,outcome,[4],inactive
CCn1cc(C(=O)O)c(=O)c2cc(F)c(N3CCNCC3)cc21,outcome,[1],inactive
same,outcome,[7],inactive
same,outcome,[3],inactive
same,outcome,[4],inactive
same,outcome,[5],inactive
O=C[C@H](O)[C@@H](O)[C@H](O)[C@H](O)CO,outcome,[7],inactive
same,outcome,[3],inactive
same,outcome,[6],inactive
same,outcome,[5],inactive
c1cc(CN2CCCCC2)cc(OCCCNc2nc3ccccc3s2)c1,outcome,[2],inactive
same,outcome,[3],inactive
same,outcome,[6],inactive
CC1c2ccccc2CN1NC(=O)c1ccc(Cl)c(S(N)(=O)=O)c1 (stereo not given),outcome,[1],inactive
same,outcome,[3],inactive
same,outcome,[4],inactive
same,outcome,[6],inactive
same,outcome,[5],inactive
COc1ccccc1N1CCN(CCCNc2cc(=O)n(C)c(=O)n2C)CC1,outcome,[1],inactive
same,outcome,[7],inactive
same,outcome,[3],inactive
same,outcome,[6],inactive
same,outcome,[5],inactive
